Screens (PubChem BioAssay)
CBFb-RUNX1 inh = blocks binding between human CBF-beta and RUNX1; Q01196+Q13951; AlphaScreen CBFb-His/RUNX1-biotin binding, biochemical; Potency, µM (doses to about 59.8 µM), for inactives: top-dose activity, negative = inhibition, actives largely listed as inhibitors; 230,000 tested, under 10 active; further: % of control where 0% means no effect
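AlphaScreen binding: CBFb-His and RUNX1-biotin (30 nM each) preincubated 20 min, compound added for 15 min, then nickel and streptavidin beads for 90 min, all at room temperature. Disruption of the interaction by any mechanism counts as activity.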
RGS12 GoLoco inh = blocks human Gai1 binding to RGS12 GoLoco peptide, red readout. Gai1:RGS12 GoLoco peptide FP, rhodamine, 10 min. Potency, µM (series often up to 61.6 µM), for the others: at the highest dose activity, negative = inhibition, most hits filed as inhibitors. 230,000 compounds, 0.44% hits; active means well fitted inhibition curve with a large enough effect, not every such curve was filed as active; inactive means no such curve, though single readings can be large or run the other way; further: potency means the concentration at half of the fitted maximal effect; on the % scale 0 is the no-effect control and ±100 the full control effect; nearly all actives have a fitted effect of over 30% in size
Target sequence (P63096 whole entry, looked up): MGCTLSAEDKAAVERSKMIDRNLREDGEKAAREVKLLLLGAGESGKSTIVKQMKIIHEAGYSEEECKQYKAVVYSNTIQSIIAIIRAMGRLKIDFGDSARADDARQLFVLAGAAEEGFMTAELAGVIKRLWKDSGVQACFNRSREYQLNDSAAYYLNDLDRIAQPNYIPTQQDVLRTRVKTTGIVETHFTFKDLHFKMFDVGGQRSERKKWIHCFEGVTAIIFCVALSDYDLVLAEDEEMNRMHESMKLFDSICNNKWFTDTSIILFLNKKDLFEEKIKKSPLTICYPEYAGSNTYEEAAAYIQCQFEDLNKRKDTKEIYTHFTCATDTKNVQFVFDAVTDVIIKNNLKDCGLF
ERK EGF inh = EGF-driven ERK pathway inhibition; HEK293-V1b, EGF-stimulated phospho-ERK AlphaScreen; Potency, µM (top dose mostly 11.5 µM), without a hit: top-dose activity change, negative = inhibition, most hits filed as inhibitors; 130,000 compounds, 0.41% hits;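 further: potency means the concentration at half of the fitted maximal effect; plate controls were stimulated vehicle wells for no effect and unstimulated vehicle basal for full effect; nearly all actives have a fitted effect of over 55% in size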
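Compounds are titrated over HEK293-V1b cells kept overnight in 1% FBS. After 30 min at 37C, EGF (25 nM final) triggers ERK phosphorylation for 5 min, measured by AlphaScreen in lysates.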
* hit, by the source's call; ? = inconclusive; . = not tested or not shown; ! = repeats disagree; [ ] = dose if it differs, or a comment. The list is not random: actives were taken first. Their share in the collection is about 0.5%. Unless noted, the call rests on the fitted dose curve; in most records, active means well fitted curve in the direction sought with a large enough effect; inconclusive means small, poorly fitted or top-dose-only effect, or another doubt; inactive means no such curve, though single readings can be large; an effect the other way counts as inactive or inconclusive.

SMILES	CBFb-RUNX1 inh	RGS12 GoLoco inh	ERK EGF inh
Cc1ccc(C2OC34CCCCCC3C(C#N)(C(=N)O4)C2(C#N)C#N)cc1 (stereo unspecified)	-19.8%	9.9%	1.5%
Cc1nnc(Nc2ccccc2)n(N)c1=O	-3.8%	3.4%	.
CN(C)c1ccc(N=Nc2ccccc2C(=O)OCC(=O)N(C)C2CCCCC2)cc1	.	7.9%	?
NC(=O)C[n+]1cccc2ccccc21	2.6%	11.2µM*	.
Clc1ccc(-c2ncc3ccccn23)cc1	1.4%	13.7%	31.6µM*
CCn1c(/C=C/N(C(C)=O)c2ccccc2)[n+](CCCS(=O)(=O)[O-])c2cc(Cl)c(Cl)cc21	2.0%	12.2%	8.9%
CC(=O)O[C@@H](C)C[N+](C)(C)C	-4.8%[21.7 µM]	8.8%[21.6 µM]	10.7%[25.7 µM]
COC(=O)CNC(=O)C(=O)OC	17.6%	-3.7%	.
COc1cc2ncnc(NCCc3ccccc3)c2cc1OC	-0.8%	4.8%	3.55µM*
Cc1ccc(/C=C2\SC(=S)N(CCCC(=O)NNC(=O)c3ccccc3O)C2=O)cc1	4.8%	25.1%	3.5%[57.5 µM]
COc1ccc(/C=C(/C(=O)c2cccs2)N2C=CC=CC2=C(C#N)C#N)cc1	-2.8%	.	.
Cc1ccc2nc(-c3ccc(N)cc3)sc2c1S(=O)(=O)O	?	-1.7%	.
C=CCNC(=O)c1ccc(Sc2ccc(C)cc2)c([N+](=O)[O-])c1	-3.7%	1.4%	.
Nc1ccc(-c2ccc(Nc3cc(S(=O)(=O)O)c(N)c4c3C(=O)c3ccccc3C4=O)cc2)c(S(=O)(=O)O)c1	.	-26.6%[14.2 µM]	.
Cc1ccn2c(CCc3nnc4cc(C)ccn34)nnc2c1	.	-1.7%[14.2 µM]	.
CCc1ccc(NC(=O)C2(C)Cc3ccccc3C(=O)O2)cc1 (stereo unspecified)	11.3%	-11.3%	22.4µM*
CN(C)c1ccc(/C=C/c2ccc3c4ccccc4ccc3[n+]2-c2ccccc2)cc1	.	70.7%	25.1µM*
COc1ccc(/C=C/c2nc3ccccc3n2C)cc1	16.9%	10.3%	1.7%
Cc1cc(C)c(C)c(N=Nc2nc3ccccc3n2C)c1C	?	-17.3%	14.1µM*
C=CCc1cc(/C=N/NC(=O)CSc2nnc(CCCc3ccc(OC)cc3)o2)cc(OC)c1O	0.6%	-2.6%	.
CC(=O)c1cccc([N+](=O)[O-])c1	0.2%[21.7 µM]	8.7%	.
CCCOc1ccc(/C=N/NC(=S)Nc2ccccc2[N+](=O)[O-])c(O)c1	18.4%	-2.8%	1.6%
CCN(CC)CCCCn1c(-c2ccccc2)nc2c(NC3CCCCC3)nc(C)nc21	6.4%	-0.8%	-3.2%
CC[n+]1c(/C=C/N(C)c2ccccc2)n(-c2ccccc2)c2ccc(-c3nc4ccccc4s3)cc21	15.3%	.	.
Cc1ccc(Sc2ccc(CN3CCCCC3)cc2[N+](=O)[O-])cc1	-19.2%	-1.8%	10µM*
SMILES	CBFb-RUNX1 inh	RGS12 GoLoco inh	ERK EGF inh
CCOC(=O)c1ccc2c(c1)n(CC)c(/C=C/N(C)c1ccccc1)[n+]2CC	-5.9%	1.58µM*	-1.8%
COc1cc(N=C(N)N=C(N)N)c2ncccc2c1	.	3.4%[14.2 µM]	.
C#CCCCO/N=C1/C[C@@H](O)[C@@H](O)[C@@H]2[C@@H]3C(=O)N(C4CCCCC4)C(=O)[C@H]3CC[C@H]12	10.6%[13.1 µM]	.	.
COC(=O)c1c(C(=O)OC)c2cccc3cc(-c4ccccc4)c4ccc1c4n32	?	17.8µM*	.
CC1CC=CC2C1C(=O)N(Cc1ccccc1)C2c1ccc(-c2ccoc2)cc1F (stereo unspecified)	-1.0%	.	.
c1ccc2c(c1)CC(N1CCN(c3cccc4c3OCCO4)CC1)C2	-1.9%	-20.4%	-0.3%
Cn1c(=O)c(Nc2ccc(Cl)cc2)c2c3c(cccc31)C(=O)c1ccccc1-2	0.5%	14.1µM*	-1.2%[57.5 µM]
C#C[C@]1(O)CC[C@@H]2[C@H]3CCC4=Cc5oncc5C[C@]4(C)[C@@H]3CC[C@@]21C	10.3%[21.7 µM]	3.5%[21.6 µM]	-4.2%[25.7 µM]
CCN1/C(=C2\C(=O)N(C)C(=S)N2C)C=Cc2ccccc21	-16.6%	8.0%	?
COc1ccccc1NC(=O)CSc1nc(N)cc(N)n1	7.4%	7.5%	.
CCN1C(=O)[C@H]2[C@H]3[C@H](O)[C@H](O)C/C(=N/OCc4ccccc4)[C@H]3CC[C@@H]2C1=O	0.0%[13.1 µM]	.	.
O=C(Cl)CCCCCCCC(=O)Cl	2.8%	.	.
O=C(CO)[C@@H](O)C(O)[C@@H](O)CO (stereo partly specified)	19.5%	.	.
COc1ccc2nc3cc(Cl)ccc3c(Nc3cc(C(C)C)c(O)cc3C)c2c1	?	-3.3%	17.8µM*
CC(=O)Nc1nc(CC(C)C)cc(-c2ccco2)c1C#N	0.6%	2.82µM*	.
COC(=O)c1cc(C(=O)N2CCOCC2)cc([N+](=O)[O-])c1	-0.7%	-4.6%	-31.6%
O=C1C(=Cc2cccn2-c2ccc(O)cc2)C(=O)c2ccccc21	1.9%	20µM*	.
Cc1cccc(Nc2ncnc3ccccc23)c1	7.7%	10.5%	.
CC1=C(/C=N/Nc2ccc([N+](=O)[O-])cc2[N+](=O)[O-])C(C)(C)CCC1	-23.0%	9.4%	14.1µM*
CCC1CC=CC2C1C(=O)N(Cc1ccccc1)C2c1cc(C)ccc1F (stereo unspecified)	25.5%	.	.
CC(=O)N[C@@H](C=O)[C@@H](O)[C@H](O)[C@H](O)CO	-13.3%	3.5%	.
COC(=O)NC(CC(C)=O)c1ccc(Cl)cc1 (stereo unspecified)	12.9%[13.1 µM]	.	.
N#Cc1ccc(CN2CCCC3(CCN(C(=O)c4cccc(F)c4)CC3)C2)cc1	.	12.4%	11.3%
CN(C=[N+](C)C)c1cccc2c1C(=O)c1ccccc1C2=O	?	18.1%	17.8µM*
CCCCc1nc2c(c3c1C[C@H](C)OC3)CN(C(=O)C1CCCCC1)CC2	3.6%[13.1 µM]	2.4%[14.2 µM]	.
SMILES	CBFb-RUNX1 inh	RGS12 GoLoco inh	ERK EGF inh
Cn1ccc(-c2ccccc2)n1	4.9%	5.7%	-3.1%
COc1c(-c2coc3cc4c(cc3c2=O)CC(O)C(C)(C)O4)ccc2c1C=CC(C)(C)O2 (stereo unspecified)	18.8%	-28.6%	12.6µM*
CC(C)C[C@@H](CC(=O)N[C@@H](CCCN)CC(=O)N[C@@H]1CCCC[C@H]1C(=O)N[C@H](CC(=O)N[C@@H](CCC(=O)O)CC(=O)O)CC(C)C)NC(=O)[C@@H]1CNCC[C@H]1N	0.1%	-5.7%	-2.6%
CCc1cc2c(nc1CC)CCN(CC/C(C)=N/OCC[C@@H]1C=C[C@H](OC(C)=O)[C@H](COC(C)=O)O1)C2	10.9%[13.1 µM]	.	.
O=C(O)c1ccc2c3c(ncnc13)-c1ccccc1C2=O	-3.3%	17.8µM*	.
O=[N+]([O-])c1cnc(Sc2ccncn2)s1	3.8%	-6.2%	14.1µM*
CCN(CC)CC(=O)Nc1cccc2c1C(=O)c1ccccc1C2=O	-19.3%	1.8%	-7.6%
CCc1cc2c(nc1CC)CCN(CC/C(C)=N/O[C@@H](C)c1cn([C@H](CO)Cc3ccccc3)nn1)C2	1.7%[13.1 µM]	.	.
Nc1ccccc1SCc1ccccc1	3.1%	8.4%	7.3%
Cc1ccc(Cn2c(=O)sc3ccccc3c2=O)cc1	22.4%	1.8%	.
COc1ccc(C2CC(c3ccccc3)=NN2C(=O)COC(=O)c2cc(S(=O)(=O)N3CCOCC3)ccc2Cl)cc1 (stereo unspecified)	4.4%	12.6µM*	10.5%
NC(=O)[C@@H]1CCCN1C(=O)[C@H](Cc1cnc[nH]1)NC(=O)[C@@H]1CCC(=O)N1	.	1.7%	.
Cc1c(-c2ccccc2)oc2cc(O)ccc2c1=O	-8.1%[21.7 µM]	4.7%	7.5%
